This is a sample that favours compounds with a hit; in the whole collection about 7.3% have one here.
Vaccinia Venus: qHTS for Stage-Specific Inhibitors of Vaccinia Orthopoxvirus: Venus Reporter Primary qHTS. Potency, µM (series often up to 36.5 µM), hits mostly inhibitors. Vaccinia virus Venus reporter expression, fluorescence. 330,000 tested, 0.46% active; calls by dose curve; tested in A549 cells; note: nearly all actives have a fitted effect of over 30% in size
Vaccinia mCherry: qHTS for Stage-Specific Inhibitors of Vaccinia Orthopoxvirus: mCherry Reporter Primary qHTS; Vaccinia virus mCherry reporter infection, fluorescence; Potency, µM (series often up to 36.5 µM), most hits filed as inhibitors; 310,000 tested, 0.63% active; calls by dose curve; tested in A549 cells; note: nearly all actives have a fitted effect of over 35% in size
HCV inhibitor: qHTS Assay for Inhibitors of Hepatitis C Virus (HCV); Huh7.5.1 HCVcc-Cre infection, luciferase reporter, 44 h; Potency, µM (top dose mostly 41.8 µM), hits mostly inhibitors; 340,000 tested, 3.4% active; AID 651820, 2012; active = well fitted inhibition curve with a large enough effect; inconclusive = small, poorly fitted or top-dose-only effect, or another doubt; inactive = no such curve, though single readings can be large or run the other way
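Seed cells (1,000/well) for 4 h; treat with compound and infect with HCVcc-Cre, moi about 0.5. Incubate 44 h, then detect luciferase activity.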
HCMV inh: qHTS Assay for inhibitors of the human cytomegalovirus (HCMV). HFF cells, HCMV-luciferase reporter, 72 h; active compounds read low. activity change, negative = inhibition, % at 57.5 µM. 410,000 tested, 4.5% active. AID 1259415, 2018; in the data active = activity change below about -60%; inconclusive = no clear call, values can overlap the other calls; inactive = above about -39%
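Compounds were evaluated in HFFs infected with an HCMV luciferase reporter virus (MOI 1 PFU/cell). Luciferase in lysates collected 72 h post infection served as the replication measure.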
FMDV antiviral: High Throughput Screening for Foot and Mouth Disease Virus Antivirals | FMDV antiviral cell-based qHTS | Potency, µM (doses to about 57.9 µM), actives largely listed as inhibitors | 410,000 tested, 1.2% active; calls by dose curve; tested in HEK293T cells; note: read-out not given here; nearly all actives have a fitted effect of over 45% in size
Of the large screens only hits and unclear results are named; the others gave an inactive call.

Clc1ccccc1-c1ccc2nccn2c1	none (no result: HCV inhibitor)
Cc1ccc2oc(=O)cc(CN3CCN(C/C=C/c4ccccc4)CC3)c2c1	HCV inhibitor 10µM
CN1/C(=C\C(=S)NC(=O)c2cccc(Br)c2)C(C)(C)c2ccccc21	HCV inhibitor 11µM, HCMV inh -96, FMDV antiviral inconclusive
CSc1nc(NC(C)C)nc(NC(C)C)n1	none
CCCN(CCC)C(=O)c1cc2c(=O)[nH]c3ccc(C)cc3c2s1	HCV inhibitor 11µM (no result: Vaccinia Venus, Vaccinia mCherry)
CCN(CC)S(=O)(=O)c1cccc(C(=O)/C=C2/N(C)c3ccccc3C2(C)C)c1	HCV inhibitor 10µM, HCMV inh inconclusive, FMDV antiviral inconclusive
CCc1cc2c(=O)oc(-c3ccc(F)cc3)nc2s1	none (no result: Vaccinia Venus, Vaccinia mCherry)
Cc1ccc2nc(NC(=O)CSc3cc(C)[nH]c(=O)n3)sc2c1	none (no result: HCV inhibitor)
CCn1ncc(C2=NOC(C(=O)NCc3ccc(OC)cc3)C2)c1C (centres undefined)	none (no result: Vaccinia Venus, Vaccinia mCherry)
Nc1c(C(=O)c2ccccc2)sc(Nc2ccc(Cl)c(Cl)c2)c1C(=O)Nc1ccccc1	Vaccinia Venus inconclusive, Vaccinia mCherry inconclusive, HCMV inh -107 (no result: HCV inhibitor)
Cc1cccc(NC(=O)CCc2ccc(N3C(N)=NC(N)=NC3(C)C)cc2)c1	Vaccinia Venus inconclusive, Vaccinia mCherry 5.6µM, HCMV inh -99 (no result: HCV inhibitor)
COc1ccc(S(=O)(=O)N2CCOCC2)cc1NC(=O)CN1CCCC1	none
CSc1nc(N)nc(SCC(=O)OC(C)C)c1C#N	HCMV inh -108 (no result: Vaccinia Venus, Vaccinia mCherry)
CCOc1ccc(S(=O)(=O)N2CCCCC2)cc1NC(=O)Cc1ccccc1	none (no result: Vaccinia Venus, Vaccinia mCherry)
O=C(Nc1ccc(O)cc1)c1cccc(Oc2ccc([N+](=O)[O-])cc2)c1	Vaccinia mCherry inconclusive, HCV inhibitor 11.2µM
Cc1cc(C(=O)COC(=O)c2ccccc2O)c(C)n1CC1CCCO1 (centres undefined)	HCV inhibitor 11.2µM, HCMV inh -72.8, FMDV antiviral 35.5µM (no result: Vaccinia Venus, Vaccinia mCherry)
CSC1=NC=C(C#N)C2=NC(c3c(Cl)cccc3Cl)NN12 (centres undefined)	FMDV antiviral 40µM (no result: HCV inhibitor, HCMV inh)
Cc1ccc(C(=O)N2CCN(c3ccc(NC(=O)c4ccc(Br)o4)cc3)CC2)cc1	Vaccinia mCherry inconclusive, HCV inhibitor 10µM, HCMV inh inconclusive, FMDV antiviral inconclusive
CCN(CCOC(=O)Nc1ccc(Cl)cc1)C(=O)Nc1ccc(Cl)cc1	none (no result: Vaccinia Venus, Vaccinia mCherry, HCV inhibitor, FMDV antiviral)
O=C(Nc1ccc(Cl)c(Cl)c1)Nc1nnc(-c2ccncc2)s1	HCV inhibitor 8.91µM
O=C(CSc1ncnc2c1nnn2Cc1ccc(F)cc1)NC1CCCCC1	none
CCOC1=CC(=O)N(CCC(=O)NCc2ccc(C)cc2)C1	none (no result: Vaccinia Venus, Vaccinia mCherry, HCV inhibitor, FMDV antiviral)
Cc1c(CCOC(=O)C23CC4CC(CC(C4)C2)C3)sc[n+]1CC#N	HCMV inh -99, FMDV antiviral inconclusive
CCN(CC(=O)Nc1cc(Cl)ccc1C)c1ncnc2sc(C)c(C)c12	HCV inhibitor 25µM, HCMV inh -78
CCNc1nc(OC)nc(N(OC)S(=O)(=O)c2ccc(C)cc2)n1	none (no result: Vaccinia Venus, Vaccinia mCherry)
CCN(CC(=O)NCc1ccc(F)cc1)C(=O)c1ccc(COc2ccccc2)cc1	HCV inhibitor inconclusive
CC(C)(C)C1CCc2nc(NC(=O)c3ccc([N+](=O)[O-])cc3)sc2C1 (centres undefined)	HCMV inh -74, FMDV antiviral inconclusive (no result: HCV inhibitor)
O=C(/C=C/c1ccc(Br)cc1)c1ccc(NC2=NCCCS2)cc1	HCV inhibitor inconclusive, HCMV inh -100.2, FMDV antiviral 15.8µM (no result: Vaccinia Venus, Vaccinia mCherry)
O=C(Nc1ccc(-c2nc3ccccc3o2)cc1)c1ccc2c(c1)OCO2	HCV inhibitor inconclusive, HCMV inh -108 (no result: Vaccinia Venus, Vaccinia mCherry)
O=C1COCc2ccc(-c3cccc(CO)c3)cc2N1CCc1ccccc1	none (no result: Vaccinia Venus, Vaccinia mCherry, HCV inhibitor, FMDV antiviral)
COc1ccccc1/C=C1\SC(=O)N(CCC(=O)N2CCCCC2CCO)C1=O (centres undefined)	none (no result: Vaccinia Venus, Vaccinia mCherry)
Cn1nnnc1SCC(=O)Nc1cccc([N+](=O)[O-])c1	HCMV inh -68
COc1ccc(-c2cn3nc(N4CCCC(C(=O)NCc5ccccc5OC)C4)sc3n2)cc1 (centres undefined)	none (no result: HCV inhibitor)
CN1C(=O)C(C)(C)c2cc(S(=O)(=O)N3CCCC(C(=O)Nc4ccc(Cl)cc4)C3)ccc21 (centres undefined)	Vaccinia Venus inconclusive, Vaccinia mCherry inconclusive, HCV inhibitor 11µM, HCMV inh inconclusive, FMDV antiviral inconclusive
CCCCNC(=O)c1cccc(-n2cnc3cccnc32)c1C	none (no result: HCV inhibitor)
Cc1ccc(S(=O)(=O)N2CCN(c3nc(-n4ccnn4)nc4ccccc34)CC2)cc1	none (no result: HCV inhibitor, HCMV inh, FMDV antiviral)
C=CCc1ccccc1OCC(O)CN1CCN(CCN2C(=O)c3cccc4cccc(c34)C2=O)CC1 (centres undefined)	Vaccinia Venus inconclusive, Vaccinia mCherry inconclusive, HCV inhibitor 14µM, FMDV antiviral 28µM
Cc1ccc(C)c(S(=O)(=O)N2CCN(C(=O)CSc3ccccc3F)CC2)c1	FMDV antiviral inconclusive (no result: Vaccinia Venus, Vaccinia mCherry)
CC(=O)C1=C(c2cccc([N+](=O)[O-])c2)N(C(C)=O)n2c(C)nnc2S1	HCV inhibitor inconclusive, HCMV inh -93.3, FMDV antiviral inconclusive (no result: Vaccinia Venus, Vaccinia mCherry)
COc1cc(/C=N/NC(=O)Cc2ccc(Br)cc2)cc(OC)c1O	HCV inhibitor inconclusive
COCCCN1C(=O)C(CC(=O)NCCCN(C)C)CC(C(=O)N(C(C)C)C(C)C)=C1C (centres undefined)	none (no result: HCV inhibitor)
Cc1c(C(=O)OCCOc2ccccc2)[nH]c2c1C(=O)CC(c1ccccc1)C2 (centres undefined)	Vaccinia mCherry inconclusive (no result: HCV inhibitor)
CSCCC(NC(=O)c1ccccc1Br)C(=O)N1CCCC(C(F)(F)F)C1 (centres undefined)	none

Source: PubChem BioAssay
